Where “and” joins values, the source holds several entries; their conditions need not be identical. Equal values may be shown once. The panel holds about 83,000 compounds, 20% with a hit somewhere; the sample as a whole holds those more often.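 The test compound was applied at a single concentration to cells in 96-well plates for 48 hours, and percent growth was recorded.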 Unmarked numbers belong to inactive results. Calls of active or inactive are those of the source. The calls were made as follows: active = growth percent below 10; inactive = the rest.

The assay deals with MDA-MB-468 breast. Nature of the assay: NCI-60 one-dose screen, 48 h (100 = growth as untreated, 0 = no growth, -100 = all killed). The conditions noted are these: 10 µM unless noted.
Consider `O=Nc1c(O)ccc2ccccc12`, for which the growth was 78.9% and 81.4%.
Take `Cc1cc(N=Nc2ccc(-c3ccc(N=Nc4ccc(O)c(C(=O)O)c4)cc3)cc2)c(N)c(N=Nc2ccc(C(=O)O)cc2)c1N`: the growth is 92.6%.
To `Cc1ccc(S(=O)(=O)N/N=C/C2(c3ccccc3)CC2)cc1` belongs 95.8%; to `CCOC(=O)c1ccc(N=Cc2sc(=O)[nH]c2O)cc1`, 98.6%; to `CCOc1ccc2nc(NC(=O)Nc3ccccc3C)sc2c1`, 20.4%.
To `Cc1cccc(Cc2cnc(NC(=O)CCCOc3ccc(Cl)cc3)s2)c1` belongs 3.77% (active); to `Cc1cn(-c2cc(NC(=O)c3cncc(C#Cc4cnc5ccc(O[C@@H]6CCOC6)nn45)c3)cc(C(F)(F)F)c2)cn1`, -74.8% (active).
To `O=C(CCc1ccc(O)cc1)N/N=C/c1cc(Br)ccc1O` belongs 56.8%; to `O=C(NCCCCCCNC(=O)c1c2c(nc3ccccc13)-c1cccnc1SC2)c1c2c(nc3ccccc13)-c1cccnc1SC2`, 90.4%; to `C[C@]12CC[C@H]3[C@@H](CCC4=CC(=O)CC[C@@]43C)[C@@H]1CC[C@@H]2c1csc(N)n1`, 28.4%.
Consider `CN1CCN(c2cc(F)c(NC3=C(Cl)C(=O)c4ncccc4C3=O)c(F)c2)CC1`, for which the growth was -73.9% (active).
To `COc1cccc(/C=C2\COc3ccc(O)c(O)c3C2=O)c1` belongs -11.1% (active).
In the case of `CC1(C)CCCC2=C1C(=O)N(SC(Cl)(Cl)Cl)C2=O` it was 79.6%; in that of `CC1SC(c2ccccc2O)N(NC(=O)CCC(=O)c2nc3ncccc3[nH]2)C1=O` (stereo unspecified), 88.1%; in that of `C=CCSc1nnc(COc2ccc3c(C)c(Cc4ccccc4)c(=O)oc3c2C)o1`, 113%.
With `O=C(Cc1ccc(OCc2ccccc2)cc1)NCc1ccc2c(c1)OCO2`, the growth is 81.5%.
To `O=C1C=CC2(NN=C(c3ccccc3)N2c2cccc(Cl)c2)c2cccc(O)c21` (stereo unspecified) belongs 76.1%; to `NC(N)=NC(N)=NCCCc1ccccc1`, -0.206% [100 µM] (active); to `COc1cc(-c2nc(-c3nnc(-c4cccnc4)o3)c3ccccn23)cc(OC)c1OC`, 104%.
To `NCCNc1ccc2cc(-c3nc4ccccc4[nH]3)c(=O)oc2c1` belongs 94.9%; to `Brc1ccc2[nH]cc(-c3nc(-c4c[nH]c5ncccc45)cs3)c2c1`, 43.6%; to `O=C(/C=C/c1ccc(C(F)(F)F)cc1)c1ccc(Nc2nc(NCCO)nc(N3CCOCC3)n2)cc1`, 20.4%.
To `Cc1cc2[nH]c(=O)c3c4ncccc4cn3c2cc1C` belongs 23.2%; to `NS(=O)(=O)c1ccc(Nc2cc(-c3ccccc3)nc(SCC(=O)c3ccccc3)n2)cc1`, 99.3%; to `Nc1ccc2c(c1)/C(=N/O)c1cc([N+](=O)[O-])ccc1-2`, 89.8%.
Turning to `Cc1cc(NS(=O)(=O)c2ccc(N=Nc3cc(N=Nc4ccc(S(=O)(=O)Nc5cc(C)nc(C)n5)cc4)c4c(NC(=O)C(Cl)Cl)cccc4c3OC(=O)C(Cl)Cl)cc2)nc(C)n1` (tested in a mixture with another compound), the growth is 103% and 78.5%.
In the case of `COc1cc(-c2nc3ccc(-c4nnc(SCC(=O)Nc5ccc(C(=O)/C=C/c6ccc(Cl)cc6)cc5)o4)cc3[nH]2)cc(OC)c1OC` it was 93%.
In the case of `C(=N\Nc1ncc(-c2cc3cc4c(cc3o2)OCO4)s1)/c1ccco1` it was 27.3%; in that of `COc1cc(OC)cc(-c2ccc(-c3ccc(C(=N)N)cn3)o2)c1`, -69.9% (active); in that of `COc1ccc(/C=N/C2=C(C#N)C(c3ccc(OC)cc3)c3ccc4ccccc4c3O2)cc1` (stereo unspecified), 38.2%.
On to `CCOC(OCC)c1cnc2nc(NC(C)=O)[nH]c(=O)c2n1`, for which the growth was 109%.
To `N[C@H]1CN(C(=O)c2cc3cc(Br)c(F)c(F)c3[nH]2)C[C@@H]1O` belongs 106%; to `COC(=O)C1=C(C)NC(C)=C(C(=O)OCC(C)C)C1c1ccccc1[N+](=O)[O-]` (stereo unspecified), 44.7%.
In the case of `COc1ccc(/C=C(\c2cc(OC)c(OC)c(OC)c2)c2nnc(-c3cccs3)o2)cc1` it was 77.7%; in that of `CCNC(=O)Oc1ccc(/C(=C(/CC)Cc2ccccc2)c2ccc(OCCN3CCCC3)cc2)cc1`, 87.5%; in that of `CN(C)c1ccc(/C=C(\C#N)c2cc3ccccc3[nH]2)cc1`, -3.07% (active).

The values are drawn from PubChem BioAssay (NCI).
